Screens: PubChem, several laboratories
MazEF act: increases E. coli MazEF RNase cleavage of RNA. actives 0.32% (n = 350,000). P0AE70. AID 504720. activation, % at 20 µM. FAM/BHQ RNA-DNA oligo cleavage fluorescence, 5 h; in the data active = activation above about 50%
Target sequence (P0AE70 whole entry, looked up): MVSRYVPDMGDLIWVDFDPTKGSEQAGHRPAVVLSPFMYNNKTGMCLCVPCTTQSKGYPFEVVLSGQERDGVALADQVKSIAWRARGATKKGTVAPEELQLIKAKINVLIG
BoNT-A LC inh2: inhibitors of Botulinum neurotoxin A light chain protease | multiplex microsphere protease substrate cleavage, flow cytometry | inhibition, % at 10 µM | actives 0.17% (n = 360,000) | AID 588499; note: plate controls were buffer without enzyme for full effect and enzyme alone for no effect
Autofluor counter: flagged as autofluorescent in microsphere protease counterscreen | compound autofluorescence counterscreen, microsphere flow cytometry; active compounds read high | fluorescence intensity (no concentration beside the values) | actives 3.1% (n = 360,000); in the data active = fluorescence intensity above about 16000; inconclusive = no clear call, values can overlap the other calls
Anthrax LF prot: inhibitors of Bacillus anthracis lethal factor protease; multiplex microsphere protease cleavage assay, LF; inhibition, % at 10 µM; actives 0.12% (n = 360,000); AID 588501; note: plate controls were buffer without enzyme for full effect and enzyme alone for no effect
BoNT F protease: BoNT F light chain protease inhibition; Multiplex microsphere protease cleavage assay, flow cytometry; inhibition, % at 10 µM; actives 0.22% (n = 360,000); in the data active = inhibition above about 35%, passing the limit was not always enough; inconclusive = no clear call, values can overlap the other calls; note: plate controls were buffer without enzyme for full effect and enzyme alone for no effect
* hit, by the source's call; ? = inconclusive; . = no result given; + = active, no number. This is a sample that favours compounds with a hit; in the whole collection about 3.7% have one here. Cut-off read from the data, not from the text of the source, unless noted: active = inhibition above about 30%; inconclusive = no clear call, values can overlap the other calls; inactive = below that.

SMILES	MazEF act	BoNT-A LC inh2	Autofluor counter	Anthrax LF prot	BoNT F protease
O=C(CCc1ccccc1)NCCCN1CCOCC1	1.7	1.4	3514	-1.1	8.2
Cc1cc(C)n(-c2ccc(C(=O)OCC(=O)Nc3cc(S(C)(=O)=O)ccc3Cl)cc2)n1	5.0	-0.4	3635	-4.8	-5.2
Cn1c(=O)c2c(ncn2CCO)n(C)c1=O	-1.7	-0.2	6122	-4.1	5.8
O=[N+]([O-])c1ccc(S(=O)(=O)NN=C2CCCCC2)cc1	118.9*	0.2	2813	1.8	4.1
Cc1cccc(-n2c(-c3csc(C)c3)n[nH]c2=S)c1	-0.7	?	16396*	-7.9	-2.0
CN(C)C(=O)c1ccc(NC(=O)c2cncc(Br)c2)cc1	11.7	3.0	21882*	2.3	7.2
O=C(NCc1ccc(Cl)c(Cl)c1)c1ccco1	-25.0	.	.	.	.
CC(C)(C)c1cccc(Oc2nn[nH]n2)c1	1.9	-0.9	7873	-5.1	-4.5
CN(C)CCCNC(=O)c1ccccn1	7.6	-0.7	16671*	0.9	-4.3
CCc1ccc(OC(=O)c2cccnc2)cc1	7.1	-3.1	3031	36.6*	-5.8
Cc1ccccc1C(=O)N1CCc2ccccc2C1	0.3	0.9	12240	2.1	9.8
CCOC(=O)c1cc2ccccc2n1C1CCN(C)CC1	.	-0.9	4375	-6.6	-7.8
CNC(=S)N1N=C(c2ccc(Br)cc2)CC1c1ccc(Br)cc1 (centres undefined)	-11.1	-0.3	21159*	-2.7	-4.2
Cc1ccc(S(=O)(=O)N2CCC(C(=O)N[C@@H](C)C(=O)NCC3CCCO3)CC2)cc1 (some centres undefined)	3.3	-0.3	4287	-3.3	-2.3
CSc1ccc(CN2CCC2(C)C(=O)NC2CCN(Cc3ccccc3)CC2)cc1 (centres undefined)	.	-0.6	3651	-3.0	1.9
COc1ccccc1C(=O)N(CN1CCCC1=O)c1cccc(Cl)c1	4.5	0.7	22324*	-1.8	2.4
CN(C)CCCn1c2c3ccccc3ccc2c2oc(=O)c3ccccc3c21	847.1*	2.4	4270	0.6	-5.9
CC(=O)Oc1ccc(N2C(=O)CCC2=O)cc1	1.8	1.2	3030	9.1	?
COC(=O)c1ccc(OCC(=O)Nc2nn(-c3ccccc3)nc2C(N)=O)cc1	-36.3	?	22226*	0.0	-3.6
Cc1cc(NC(=S)N(CCCN2CCN(C)CC2)Cc2ccco2)ccc1Cl	10.4	-0.5	4372	-1.5	0.9
Cc1ccc(S(=O)(=O)N2CCC(C(=O)N[C@H](C(=O)NCC3CCCO3)C(C)C)CC2)cc1 (some centres undefined)	6.2	-0.7	20985*	-1.9	-1.0
COc1ccc(CSc2nc(C)cc(=O)[nH]2)cc1Br	-5.5	0.4	23006*	-0.3	2.5
CN1/C(=C\C(=S)NC(=O)c2ccccc2Cl)C(C)(C)c2ccccc21	10.2	38.3*	4289	17.5	2.0
CCc1ccc(S(=O)(=O)N2CCCC(N3CCN(c4ccc(OC)cc4)CC3)C2)cc1 (centres undefined)	5.1	-1.6	6190	1.3	-3.8
Cc1nnc(N2C(=O)C(O)=C(C(=O)c3ccco3)C2c2ccc(C(C)C)cc2)s1 (centres undefined)	62.3*	0.4	2618	3.0	3.1
SMILES	MazEF act	BoNT-A LC inh2	Autofluor counter	Anthrax LF prot	BoNT F protease
Clc1ccccc1-c1nnc2sc(-c3ccco3)nn12	7.8	-2.0	23775*	0.7	-2.5
CCOC(=O)C1=CCN(S(=O)(=O)c2cccc(Cl)c2)C1c1ccc(F)cc1 (centres undefined)	.	0.3	5176	-2.5	0.0
CN(C(=O)CSc1nc2c(c(=O)[nH]1)CCCC2)C1CCCCC1	2.3	?	20234*	-0.7	3.7
O=S(=O)(c1ccc(-c2n[nH]c(=S)o2)cc1)N1CCCCC1	14.5	-0.6	6097	1.1	9.9
O=C(CSc1nnc(-c2ccco2)n1CC1CCCO1)N1CCCCC1 (centres undefined)	6.5	1.8	21580*	1.4	2.2
Cc1ccc(Oc2ccccc2/C=C2\SC(=O)N(C)C2=O)cc1	-6.4	3.2	21464*	1.4	3.9
Nc1ccn([C@@H]2O[C@H](C(=O)N3CCCN(Cc4cccs4)CC3)[C@@H](O)[C@H]2O)c(=O)n1	.	0.2	5328	3.4	4.9
O=C(NCCC1CCCCN1S(=O)(=O)c1ccc(F)cc1)C(=O)NCCN1CCOCC1 (centres undefined)	3.3	4.6	4262	2.8	13.5
O=C(NCCc1ccccc1)c1nc2ncccn2n1	3.5	0.3	7988	-1.4	2.7
CCCCNC(=O)/C(C#N)=c1\s/c(=C\c2ccccc2OC(F)F)c(=O)n1CCCOC	84.7*	0.2	10752	-2.8	3.2
COc1ccc(CCCNC(=O)C2Cc3c(-c4ccc(NC(C)=O)cc4)ccnc3O2)cc1 (centres undefined)	.	0.4	3753	-1.9	-0.7
COc1cc(/C=C2/C(=N)N3OC(C)=CC3=NC2=O)ccc1OCCOc1ccc(C)cc1	90.6*	1.6	6408	-8.8	1.6
C=CCN(Cc1ccc(OC)c(OC)c1)C(=O)c1cc2cc(F)ccc2[nH]1	-3.6	-0.5	3043	-2.5	-10.2
Cc1csc(C2=C(O)CN(CCc3ccccc3)C2=N)n1	-1.2	-1.7	12294	-4.4	-13.9
CCN(CC)C(=O)C1CCCN(Cc2ccccc2C(F)(F)F)C1 (centres undefined)	4.3	0.5	23390*	-1.5	-0.2
Cc1cc(NCc2ccccc2)nc(-c2ccccc2O)n1	-4.3	?	20264*	-0.1	-1.6
CS(=O)(=O)N(Cc1ccc(Cl)cc1)c1ccc(C(=O)NCCC2=CCCCC2)cc1	-4.3	-1.1	11686	-5.0	-15.5
CSc1ccc(-c2nc(CSCC(=O)N3CCOCC3)c(C)o2)cc1	-0.5	?	22931*	-1.4	-3.3
COC(=O)CNC(=O)c1ccc(F)cc1	7.1	-0.5	4330	-4.2	3.3
C/C(=N\O)C1/C(=N/O)CC2C1C2(C)C (centres undefined)	-3.8	-0.6	23424*	-0.6	-2.2
CCOC(=O)C1C(=O)C=C(/C=C/c2ccc(N(C)C)cc2)CC1c1ccccc1 (centres undefined)	106.0*	7.2	4380	6.2	3.0
Cc1cc(C)n2nc(S(=O)(=O)NCCc3ccccc3)nc2n1	1.3	0.4	4341	-0.5	0.3
CCn1c(SCC(=O)Nc2ccc(NC(=O)c3ccco3)c(OC)c2)nc2ccccc2c1=O	-7.0	-4.2	20994*	-0.7	-6.4
COc1ccc(-n2c(O)c(/C=N/NS(=O)(=O)c3cc(C)ccc3C)c3ccccc3c2=O)cc1OC	-11.0	-4.6	17279*	-1.6	0.3
O=C(c1cc2c(c(-c3cccc(-c4ccncc4)c3)n1)[C@@H](CCO)N(C(=O)c1ccc3c(c1)OCO3)C2)N1CCOCC1	.	-0.3	5921	-0.8	0.7
SMILES	MazEF act	BoNT-A LC inh2	Autofluor counter	Anthrax LF prot	BoNT F protease
CCCCCC1=C(C(=O)OC)C(C(=O)OCC)N(S(=O)(=O)C(F)(F)F)c2ccccc21 (centres undefined)	1.4	-0.3	3405	-0.5	0.2
Cc1cccnc1NC1(C(F)(F)F)N=C(c2ccccc2)NC1=O (centres undefined)	-1.7	0.6	20365*	-1.7	-0.8
Cc1cc(-n2c(SCC(=O)Nc3ccc(Br)cc3)nc3n[nH]c(C)c3c2=N)ccc1Cl	-23.5	0.6	5729	-2.8	3.1
COc1cccc(-c2cnc(C(O)c3cc(Cl)cc(Cl)c3)[nH]2)c1 (centres undefined)	.	-0.2	3869	-2.7	-9.3
Nc1c(C(=O)Nc2ccccc2F)sc2nc(Cc3ccccc3)cc(C(F)(F)F)c12	+	5.9	10566	8.0	7.4
O=C(CSc1ncccc1C(=O)O)NCCC1=CCCCC1	0.5	0.2	20428*	-2.8	1.7
CSc1ccccc1NC(=O)c1ccccc1N(C)S(C)(=O)=O	6.0	-1.8	22950*	-5.1	-4.7
O=C(NCCCO)c1nnc(Cc2c(F)cccc2Cl)o1	-1.4	0.6	16086	-6.5	0.6
